PubChem BioAssay (Tox21)
“And” between values parts separate entries of the source, which are not always exact repeats. Equal values may be shown once. Results filed as inconclusive are left out. Entries that show only a call come without a potency. A number with no mark means an inactive call. The source made the active and inactive calls. Calls follow the shape of the dose curve; as a rule, active = well fitted curve in the direction sought with a large enough effect in the repeat runs; inconclusive = weak or mixed curves; inactive = no such curve, though single readings can be large; an effect the other way counts as inactive or inconclusive. Residues, ends and D or L forms follow the SMILES beside them.

What was measured:
[1] = target: Nuclear receptor subfamily 1 group I member 2 (Rattus norvegicus) (UniProt Q9R1A7); test: Rat pregnane X receptor (rPXR) activation by small molecules, qHTS assay (AID 1346983); details: rPXR luciferase reporter cells, One-Glo luminescence, 24 h; max activation: hits give high values; also: nearly all actives have a fitted effect of over 20% in size
Chain of Nuclear receptor subfamily 1 group I member 2 (Rattus norvegicus) (Q9R1A7 whole entry, looked up): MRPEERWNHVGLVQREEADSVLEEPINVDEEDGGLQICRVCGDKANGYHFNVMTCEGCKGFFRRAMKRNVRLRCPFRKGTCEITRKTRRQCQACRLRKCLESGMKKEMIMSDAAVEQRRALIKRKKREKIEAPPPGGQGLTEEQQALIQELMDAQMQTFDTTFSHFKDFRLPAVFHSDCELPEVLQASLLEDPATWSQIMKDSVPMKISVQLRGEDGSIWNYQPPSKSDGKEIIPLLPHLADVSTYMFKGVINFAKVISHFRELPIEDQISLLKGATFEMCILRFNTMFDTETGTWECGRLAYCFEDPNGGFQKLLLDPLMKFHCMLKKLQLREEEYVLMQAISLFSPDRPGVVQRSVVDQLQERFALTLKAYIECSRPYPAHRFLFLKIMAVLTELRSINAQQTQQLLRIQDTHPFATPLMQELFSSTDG
In short: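 Luminescent readout (One-Glo luciferase, 30 min room temperature) followed 24 hr compound treatment at 37 C of rPXR cells plated 2,000 per well and preincubated 5hr; qHTS format with compounds delivered in DMSO.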

[2] = target: Nuclear receptor subfamily 1 group I member 2 (Homo sapiens) (UniProt O75469); test: CYP3A4 induction through human pregnane X receptor (PXR) by small molecules, qHTS assay (AID 1346984); also: nearly all actives have a fitted effect of over 40% in size
In short: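 qHTS, concentration-response format: HepG2 DPX-2 line, PXR/CYP3A4-luc. Exposure 24 h, 37C. Substrate Luciferin-IPA 3uM final, 3 h. Detection One-Glo, 30 min RT.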

[3] = target: Nuclear receptor subfamily 1 group I member 2 (Homo sapiens) (UniProt O75469); test: Human pregnane X receptor (PXR) activation by small molecules, qHTS assay (AID 1346985); also: nearly all actives have a fitted effect of over 40% in size
In short: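 DPX-2 cells (HepG2 co-transfected with a PXR response element and a CYP3A4-promoter luciferase construct) were seeded at 2,000 per well, rested 5 hr at 37C, then exposed to DMSO-dissolved compounds for 24 hr. Activation was read as luciferase luminescence.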
Potency is read from the fitted curve at half-maximal effect.

| SMILES | max activation [1] | Potency [2] | Potency [3] | Potency [1] |
| --- | --- | --- | --- | --- |
| CCCCCCCCCCCC[n+]1ccc2ccccc2c1 | -19.3% | inactive |  |  |
| COC1=C(OC)C(=O)C(C/C=C(\C)CC/C=C(\C)CC/C=C(\C)CC/C=C(\C)CC/C=C(\C)CC/C=C(\C)CC/C=C(\C)CC/C=C(\C)CC/C=C(\C)CCC=C(C)C)=C(C)C1=O | -2.14% | inactive |  |  |
| CC(=O)Oc1cc(C(F)(F)F)ccc1C(=O)O | 2.94% | inactive |  |  |
| CO/N=C(\C(=O)N[C@@H]1C(=O)N2C(C(=O)O)=C(CSc3cnns3)CS[C@H]12)c1csc(N)n1 | -0.96% | inactive |  |  |
| O=C(O)COc1ccc(C(=O)c2cccs2)c(Cl)c1Cl | -1.39% and -4.28% | inactive |  |  |
| C[C@H](O)CN(C)C | -2.23% | inactive | inactive |  |
| COc1cc(NS(C)(=O)=O)ccc1Nc1c2ccccc2nc2ccccc12 | -19% | inactive |  |  |
| CCC(NC(C)C)C(O)c1ccc(O)c(O)c1 (configuration not stated) | -0.219% | inactive |  |  |
| CC(=O)Nc1ccc(OC(C)=O)cc1 | -1.35% | inactive |  |  |
| CC(C)(Oc1ccc(C2CCCc3ccccc32)cc1)C(=O)O (configuration not stated) | -3.77% | inactive |  |  |
| COC(=O)C[C@](O)(CCCC(C)(C)O)C(=O)O[C@@H]1C(OC)=CC23CCCN2CCc2cc4c(cc2[C@H]13)OCO4 (some centres not stated) | -15.5% | inactive | inactive |  |
| COc1ccc(/C=C/C(=O)O)cc1 | 1.47% | inactive | inactive |  |
| CC(C)(C)c1ccc2c(S(=O)(=O)O)c(C(C)(C)C)ccc2c1 | -3.68% |  |  |  |
| C=CC1=C(C(=O)O)N2C(=O)[C@@H](NC(=O)/C(=N\O)c3csc(N)n3)[C@H]2SC1 (stereo in doubt) | -3.55% | inactive |  |  |
| O=C(O)COc1ccccc1/C=N/NC(=O)c1ccncc1 | -3.2% | inactive |  |  |
| CC(C)C[C@H](NC(=O)[C@@H](COC(C)(C)C)NC(=O)[C@H](Cc1ccc(O)cc1)NC(=O)[C@H](CO)NC(=O)[C@H](Cc1c[nH]c2ccccc12)NC(=O)[C@H](Cc1cnc[nH]1)NC(=O)[C@@H]1CCC(=O)N1)C(=O)N[C@@H](CCCN=C(N)N)C(=O)N1CCC[C@H]1C(=O)NNC(N)=O | -1.54% | inactive |  |  |
| O=C(O)c1cc(=O)c2c3nc4ccccc4oc-3cc(=O)c2[nH]1 | -7.15% | inactive | inactive |  |
| NC(N)=NCC1COC2(CCCCC2)O1 (configuration not stated) | -2.55% | inactive | inactive |  |
| COc1cc2c(cc1O)CCN[C@]21CS[C@@H]2c3c(OC(C)=O)c(C)c4c(c3[C@H](COC1=O)N1[C@@H]2[C@H]2c3c(cc(C)c(OC)c3O)C[C@@H]([C@@H]1O)N2C)OCO4 | -17.5% | inactive | inactive |  |
| CN1C(C(=O)Nc2ccccn2)C(=O)c2sc(Cl)cc2S1(=O)=O (configuration not stated) | -4.75% | inactive | inactive |  |
| CCc1ncnc2cc(OC)c(OC)cc12 | -3.13% | inactive | inactive |  |
| COc1ccc(/C=N/NC(=O)c2ccncc2)c(C(=O)O)c1OC | -2.1% | inactive | inactive |  |
| O=C(O)[C@H]1CN(C/C=C/P(=O)(O)O)CCN1 | -2.14% | inactive | inactive |  |
| O=P(O)(O)OP(=O)(O)OP(=O)(O)O | -6.54% | inactive | inactive |  |
| N[C@H](CO)C(=O)O | -0.898% | inactive | inactive |  |
| CN(C)CCc1c[nH]c2ccc(Cn3cncn3)cc12 | -1.87% | inactive | inactive |  |

| SMILES | max activation [1] | Potency [2] | Potency [3] | Potency [1] |
| --- | --- | --- | --- | --- |
| C=N[C@@H](C(=O)N[C@@H]1C(=O)N2[C@@H]1SC(C)(C)[C@@H]2C(=O)O)c1ccccc1 | -2.74% | inactive | inactive |  |
| CC1(C)S[C@@H]2[C@H](N3C(=O)C(c4ccccc4)NC3(C)C)C(=O)N2[C@H]1C(=O)O (some centres not stated) | -2.27% | inactive | inactive |  |
| O=C(O)c1ccc(NC2OC[C@@H](O)[C@H](O)[C@H]2O)cc1 (some centres not stated) | 10.7% | inactive | inactive |  |
| CN[C@@H]1[C@@H](O[C@H]2O[C@H](CO)[C@@H](N)[C@H](O)[C@H]2O)O[C@H]2C[C@@H](N)[C@@H](O[C@H]3[C@H](O)[C@@H](O)[C@H](N)C[C@@H]3N)O[C@@H]2[C@@H]1O | -0.875% | inactive | inactive |  |
| NCC1CCC(C(=O)O)CC1 (configuration not stated) | -1.27% | inactive | inactive |  |
| NC(=S)NS(=O)(=O)c1ccc(N)cc1 | -1.97% | inactive | inactive |  |
| CC(C)[C@H](NC(=O)[C@H](CC(=O)O)NC(=O)[C@H](CCCCN)NC(=O)[C@@H](N)CCCN=C(N)N)C(=O)N[C@@H](Cc1ccc(O)cc1)C(=O)O (H-RKDVY-OH) | -1.21% | inactive | inactive |  |
| O=C(O)/C=C/C(=O)Nc1ccc(S(=O)(=O)Nc2nccs2)cc1 | -4.08% | inactive | inactive |  |
| CO/N=C(\C(=O)N[C@@H]1C(=O)N2C(C(=O)O)=C(CSc3nc(C)c(CC(=O)O)s3)CS[C@H]12)c1csc(N)n1 | -4.17% | inactive | inactive |  |
| NCC(O)CC(=O)O (configuration not stated) | -2.62% | inactive | inactive |  |
| N=C(N)c1ccc(/C=C/c2ccc(C(=N)N)cc2O)cc1 | -1.55% | inactive | inactive |  |
| NC(=O)c1cc[n+](CC2=C(C(=O)O)N3C(=O)[C@@H](NC(=O)C(c4ccccc4)S(=O)(=O)[O-])[C@H]3SC2)cc1 (some centres not stated) | -2.77% | inactive | inactive |  |
| CCCCCCOC(=O)c1cccnc1 | -0.199% | inactive | inactive |  |
| CC(=O)NC[C@H]1CN(c2ccc(N3CCOCC3)c(F)c2)C(=O)O1 | -2.66% | inactive | inactive |  |
| C[N+](C)(C)CCOP(=O)(O)OP(=O)([O-])OC[C@H]1O[C@@H](n2ccc(N)nc2=O)[C@H](O)[C@@H]1O | -1.05% | inactive | inactive |  |
| C[C@@H]1C[C@H]2[C@@H]3C[C@H](F)C4=CC(=O)C=C[C@]4(C)[C@@]3(Cl)[C@@H](O)C[C@]2(C)[C@H]1C(=O)COC(=O)C(C)(C)C |  | inactive | inactive | 2.82 µM (active) |
| CC1(C)CCC(NC(=O)[C@@H](N)CCC(=O)O)CC1 | -2.85% | inactive | inactive |  |
| CC(CNC(=O)c1cccnc1)NC(=O)c1cccnc1 (configuration not stated) | -2.47% | inactive | inactive |  |
| O=C1CCC(c2ccccc2)(C2CCN(Cc3ccccc3)CC2)C(=O)N1 (configuration not stated) | 4.99% | 14.1 µM (active) | 5.62 µM (active) |  |
| C[N+]1(CCCCC[N+]2(C)CCCC2)CCCC1 | -2.61% | inactive | inactive |  |
| COC(=O)C(CN)c1c[nH]c2ccc(OC)cc12 (configuration not stated) | -1.11% | inactive | inactive |  |
| CO/N=C(\C(=O)N[C@@H]1C(=O)N2C(C(=O)[O-])=C(C[n+]3cccc4c3CCC4)CS[C@H]12)c1csc(N)n1 | -2.77% | inactive | inactive |  |
| c1ccc2c(c1)OCC(CN1CCCCC1)O2 (configuration not stated) | -3.94% | inactive | inactive |  |
| C=C1C(=C/C=C2\CCC[C@]3(C)[C@@H]([C@H](C)CCCC(C)C)CC[C@@H]23)C[C@@H](O)C[C@@H]1O | -2.56% | inactive | inactive |  |
| CCOc1cc(CC(=O)N[C@@H](CC(C)C)c2ccccc2N2CCCCC2)ccc1C(=O)O | -4.89% | inactive | inactive |  |
| O=C[C@H](O)[C@@H](O)[C@@H](O)[C@H](O)CO | -2.08% | inactive | inactive |  |
